Assay results taken from PubChem BioAssay (Tox21).
“And” between values parts separate entries of the source, which are not always exact repeats. Identical values can stand only once. Records with an inconclusive call do not appear. A structure can be active in one record and inactive in another. The source made the active and inactive calls. Unless noted, calls come from the whole dose curve.

Legend:
[1] = target: Thyrotropin receptor (Homo sapiens) (UniProt P16473); assay: qHTS assay to identify small molecule agonists of the thyroid stimulating hormone receptor (TSHR) signaling pathway (AID 1224843); note: nearly all actives have a fitted effect of over 45% in size
Method in brief: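 HEK293 cells stably bearing the thyrotropin receptor were plated at 800 cells/well and challenged with compound (30 min, RT). Accumulated cAMP was quantified via cAMP-d2 competing for cryptate-tagged antibody.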

[2] = qHTS assay to identify small molecule agonists of the hypoxia (HIF-1) signaling pathway - cell viability counter screen (AID 1224844); note: nearly all actives have a fitted effect of over 50% in size; note: potency is the fitted concentration of half-maximal effect
Method in brief: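 ME-180 HRE-bla cells, 2,000/well, 0.5% dialyzed FBS; 5 hr settle, 17 hr compound at 37C/5% CO2; CCF4-AM reporter read first, then CellTiter-Glo luminescence after 30 min RT.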

[3] = qHTS assay to identify small molecule agonists of H2AX (AID 1224845; active = well fitted activation curve with a large enough effect in the signal ratio in the repeat runs, not every such curve was filed as active; the % refers to the signal ratio)
Method in brief: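 Phospho-H2AX Ser139 measured by HTRF (ex 320 nm; em 665 and 620 nm) after 24 hr antibody incubation. Compounds, 15 concentrations, 0.76% DMSO, were applied to CHO-K1 cells for 3hr at 37C before lysis.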

[4] = qHTS assay to identify small molecule agonists of H2AX - cell viability counter screen (AID 1224847);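 note: wild-type CHO-K1 cells; top concentration of the series differs between compounds; nearly all actives have a fitted effect of over 30% in size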
Method in brief: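 Cells plated first: CHO-K1, 1000 per well in 10% FBS medium, incubated overnight at 37C. Then 15-point compound titration added (final DMSO 0.76%) for 3 hr. Finally CellTiter-Glo added and luminescence read.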

[5] = qHTS assay to identify small molecule antagonists of the estrogen related receptor (ERR) signaling pathway from Tox21 library (AID 1224848; active = well fitted curve in the direction sought with a large enough effect in the repeat runs; an effect the other way counts as inactive or inconclusive; note: nearly all actives have a fitted effect of over 50% in size; note: potency is the fitted concentration of half-maximal effect)
Method in brief: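 Reading was by luminescence 30 min after ONE-Glo addition. Before that, ERR cells at 2,000 per well had rested 6 h at 37 C/5% CO2 and then received pin-tooled compounds in DMSO for 18 h at 37 C.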

[6] = qHTS assay to identify small molecule agonists of the estrogen related receptor (ERR) signaling pathway from Tox21 library (AID 1224849); settings: ERR reporter cell line, ONE-Glo luciferase, 18 h; note: nearly all actives have a fitted effect of over 15% in size
Method in brief: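 ERR cells, 6 h pre-incubation 37 C/5% CO2; cpd in DMSO pinned; 18 h 37 C; ONE-Glo added, 30 min RT; luminescence read. Agonist mode, qHTS.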

[7] = qHTS RealTime-Glo MT Cell Viability Assay in HepG2 cells - 24 hour (AID 1224867; active = well fitted curve in the direction sought with a large enough effect in the repeat runs; an effect the other way counts as inactive or inconclusive; note: nearly all actives have a fitted effect of over 50% in size; note: potency is the fitted concentration of half-maximal effect)
Method in brief: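 HepG2 cells (600/well) were dispensed with RealTime-Glo reagents, incubated 5 h at 37 °C, then treated with compounds in DMSO for up to 40 h. Nonlytic NanoLuc luminescence reflecting viable cells was read at each stated time point.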

[8] = A CellTox Green Cytotoxicity Assay to monitor cytotoxicity in HEK293 cells - 0 hour (AID 1224869; active = well fitted curve in the direction sought with a large enough effect in the repeat runs; an effect the other way counts as inactive or inconclusive; note: nearly all actives have a fitted effect of over 50% in size)
Method in brief: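 Nonlytic real-time cytotoxicity: HEK293 + CellTox Green reagent plated, 5 h preincubation, pintool compound addition (23 nL in DMSO), 37 C for 40 h, fluorescence measured at successive time points.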

[9] = qHTS assay to identify small molecule agonists of the hypoxia (HIF-1) signaling pathway (AID 1224846; active = well fitted activation curve with a large enough effect in the signal ratio in the repeat runs, not every such curve was filed as active; the % refers to the signal ratio)
Method in brief: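 Cell line: CellSensor HRE-bla ME-180; 2,000 cells/well; 0.5% dialyzed FBS; 5 h preincubation; DMSO compound pin transfer; 17 h, 37C, 5% CO2; CCF4-AM added; bla FRET signal scored for activation.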

[10] = qHTS RealTime-Glo MT Cell Viability Assay in HEK293 cells - 32 hour (AID 1224868; active = well fitted curve in the direction sought with a large enough effect in the repeat runs; an effect the other way counts as inactive or inconclusive; note: nearly all actives have a fitted effect of over 50% in size; note: potency is the fitted concentration of half-maximal effect)
Method in brief: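 HEK293 cells seeded with NanoLuc/prosubstrate reagent, rested 5 h at 37 C, then dosed and kept at 37 C up to 40 h. Nonlytic real-time luminescence from viable cells read at 0, 8, 16, 24, 32 and 40 h.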
% is set by controls: 0 for no effect and ±100 for the full control effect.

Sequence of Thyrotropin receptor (Homo sapiens) (P16473 whole entry, looked up): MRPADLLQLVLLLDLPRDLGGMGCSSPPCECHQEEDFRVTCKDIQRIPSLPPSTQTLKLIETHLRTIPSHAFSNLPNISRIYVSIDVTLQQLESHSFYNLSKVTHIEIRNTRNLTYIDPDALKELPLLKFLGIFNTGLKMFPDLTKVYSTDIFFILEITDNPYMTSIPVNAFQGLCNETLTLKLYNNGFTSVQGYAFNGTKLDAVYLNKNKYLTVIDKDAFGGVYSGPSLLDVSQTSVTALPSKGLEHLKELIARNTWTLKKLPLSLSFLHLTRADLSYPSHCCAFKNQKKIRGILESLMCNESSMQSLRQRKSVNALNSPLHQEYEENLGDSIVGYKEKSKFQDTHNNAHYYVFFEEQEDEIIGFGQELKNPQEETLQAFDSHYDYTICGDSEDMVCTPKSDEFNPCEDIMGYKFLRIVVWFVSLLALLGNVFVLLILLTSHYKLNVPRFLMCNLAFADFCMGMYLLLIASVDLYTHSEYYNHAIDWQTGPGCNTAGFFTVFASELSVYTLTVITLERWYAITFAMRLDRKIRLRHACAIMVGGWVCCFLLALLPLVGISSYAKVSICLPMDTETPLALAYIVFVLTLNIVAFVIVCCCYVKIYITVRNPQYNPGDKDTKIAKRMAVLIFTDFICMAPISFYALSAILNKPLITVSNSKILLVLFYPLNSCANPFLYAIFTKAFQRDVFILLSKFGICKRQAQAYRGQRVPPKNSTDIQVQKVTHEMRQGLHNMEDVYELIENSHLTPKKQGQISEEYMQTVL

CCCN(CCC)S(=O)(=O)c1ccc(C(=O)O)cc1
inactive: outcome [1] | Potency [2] | outcome [3] | outcome [4] | Potency [5] | activity change, positive = activation ([6]; at 42.5 µM (top of the series)) 3.98% | activity change, positive = activation ([6]; at 92.4 µM (top of the series)) -17.4% and 3.56% | Potency [7] | outcome [8]

O=C1CN(/N=C/c2ccc([N+](=O)[O-])o2)C(=O)N1
inactive: outcome [1] | Potency [2] | outcome [3] | outcome [9] | outcome [4] | activity change, positive = activation ([6]; at 42.5 µM (top of the series)) -52% | activity change, positive = activation ([6]; at 92.4 µM (top of the series)) -64.2% and -59.1% | Potency [7] | outcome [8]
active: Potency [5] 19.3 µM and 30.6 µM and 21.1 µM

CCCCCCCCCCCCCCCC(=O)O
inactive: outcome [1] | Potency [2] | outcome [3] | outcome [9] | outcome [4] | Potency [7] | outcome [8]

NC(N)=O
inactive: outcome [1] | Potency [2] | outcome [9] | outcome [4] | Potency [7] | Potency [10] | outcome [8]

O=S(=O)(O)NC1CCCCC1
inactive: outcome [1] | Potency [2] | outcome [9] | outcome [4] | Potency [7] | Potency [10] | outcome [8]

Cc1ccccc1C(OCCN(C)C)c1ccccc1 (centres undefined)
inactive: outcome [1] | Potency [2] | outcome [3] | outcome [4] | Potency [5] | activity change, positive = activation ([6]; at 42.5 µM (top of the series)) 0.836% | activity change, positive = activation ([6]; at 92.4 µM (top of the series)) 0.151% and 0.194% | Potency [7] | Potency [10] | outcome [8]

CC(O)CO (centres undefined)
inactive: outcome [1] | Potency [2] | outcome [9] | outcome [4] | Potency [5] | activity change, positive = activation ([6]; at 8.39 µM (top of the series)) -3.08% | activity change, positive = activation ([6]; at 92.4 µM (top of the series)) -3.85% and -1.76% | Potency [7] | outcome [8]

CC(C)[C@@H]1CC[C@@H](C)C[C@H]1O
inactive: outcome [1] | Potency [2] | outcome [3] | outcome [9] | outcome [4] | Potency [7] | Potency [10] | outcome [8]

CC(O)C(=O)O (centres undefined)
inactive: outcome [1] | Potency [2] | outcome [3] | outcome [9] | outcome [4] | Potency [7] | Potency [10] | outcome [8]

Cn1c(=O)c2[nH]cnc2n(C)c1=O
inactive: outcome [1] | Potency [2] | outcome [3] | outcome [4] | Potency [7] | outcome [8]

OCCc1ccccc1
inactive: outcome [1] | Potency [2] | outcome [3] | outcome [9] | outcome [4] | Potency [7] | Potency [10] | outcome [8]

Nc1ccc(C(=O)O)cc1
inactive: outcome [1] | Potency [2] | outcome [3] | outcome [9] | outcome [4] | Potency [7] | outcome [8]

CCCCC1C(=O)N(c2ccccc2)N(c2ccccc2)C1=O
inactive: outcome [1] | Potency [2] | outcome [9] | outcome [4] | activity change, positive = activation ([6]; at 42.5 µM (top of the series)) 2.49% | activity change, positive = activation ([6]; at 92.4 µM (top of the series)) -34.5% and -44.9% | Potency [7] | Potency [10] | outcome [8]
61.1 µM (active) and inactive: Potency [5]

O=C(O)CCC(=O)O
inactive: outcome [1] | Potency [2] | outcome [3] | outcome [9] | outcome [4] | Potency [5] | activity change, positive = activation ([6]; at 42.5 µM (top of the series)) 5.73% | activity change, positive = activation ([6]; at 92.4 µM (top of the series)) 5.97% and 1.48% | Potency [7] | outcome [8]

Nc1ccn([C@H]2CC[C@@H](CO)O2)c(=O)n1
inactive: outcome [1] | Potency [2] | outcome [3] | outcome [4] | Potency [7] | outcome [8]

CC(C)(Oc1ccc(C2CC2(Cl)Cl)cc1)C(=O)O (centres undefined)
inactive: outcome [1] | Potency [2] | outcome [3] | outcome [9] | outcome [4] | Potency [7] | Potency [10] | outcome [8]

c1ccc2[nH]ccc2c1
inactive: outcome [1] | outcome [3] | outcome [9] | outcome [4] | activity change, positive = activation ([6]; at 42.5 µM (top of the series)) 11.1% | activity change, positive = activation ([6]; at 92.4 µM (top of the series)) -76.8% and 0.106% | outcome [8]
6.07 µM (active) and inactive: Potency [7]
17.1 µM (active) and inactive: Potency [2]
2.39 µM (active) and inactive: Potency [5]
2.15 µM (active) and inactive: Potency [10]

OC(Cn1cncn1)(Cn1cncn1)c1ccc(F)cc1F
inactive: outcome [1] | Potency [2] | outcome [9] | outcome [4] | Potency [5] | activity change, positive = activation ([6]; at 42.5 µM (top of the series)) 4.61% | activity change, positive = activation ([6]; at 92.4 µM (top of the series)) 8.25% and 5.79% | Potency [7] | Potency [10] | outcome [8]

CC1(C)[C@@H]2CC[C@@]1(C)C(=O)C2
inactive: outcome [1] | Potency [2] | outcome [9] | outcome [4] | Potency [5] | activity change, positive = activation ([6]; at 42.5 µM (top of the series)) 1.44% | activity change, positive = activation ([6]; at 92.4 µM (top of the series)) 5.63% and 2.83% | Potency [7] | outcome [8]

CC(=O)OCC(COC(C)=O)OC(C)=O
inactive: outcome [1] | Potency [2] | outcome [9] | outcome [4] | Potency [5] | activity change, positive = activation ([6]; at 42.5 µM (top of the series)) 6.67% | activity change, positive = activation ([6]; at 92.4 µM (top of the series)) -0.709% and 8.04% | Potency [7] | outcome [8]

Cc1noc(NS(=O)(=O)c2ccc(N)cc2)c1C
inactive: outcome [1] | Potency [2] | outcome [3] | outcome [9] | outcome [4] | Potency [7] | Potency [10] | outcome [8]

CCOc1ccc(NC(=O)CC(C)O)cc1 (centres undefined)
inactive: outcome [1] | Potency [2] | outcome [3] | outcome [9] | outcome [4] | Potency [7] | outcome [8]

Nc1ccc(O)c(C(=O)O)c1
inactive: outcome [1] | Potency [2] | outcome [9] | outcome [4] | Potency [5] | activity change, positive = activation ([6]; at 42.5 µM (top of the series)) -9.77% | activity change, positive = activation ([6]; at 92.4 µM (top of the series)) -1.78% and -6.73% | Potency [7] | outcome [8]

O=C(O)c1cccnc1
inactive: outcome [1] | Potency [2] | outcome [3] | outcome [9] | outcome [4] | Potency [7] | outcome [8]

O=c1cc[nH]c(=S)[nH]1
inactive: outcome [1] | Potency [2] | outcome [3] | outcome [9] | outcome [4] | Potency [5] | activity change, positive = activation ([6]; at 42.5 µM (top of the series)) 7.5% | activity change, positive = activation ([6]; at 92.4 µM (top of the series)) 16.5% and 3.21% | Potency [7] | Potency [10] | outcome [8]

NS(=O)(=O)c1cc(C(=O)O)c(NCc2ccco2)cc1Cl
inactive: outcome [1] | Potency [2] | outcome [9] | outcome [4] | Potency [5] | Potency [7] | outcome [8]

C1N2CN3CN1CN(C2)C3
inactive: outcome [1] | Potency [2] | outcome [9] | outcome [4] | Potency [7] | Potency [10] | outcome [8]

CCCC(CCC)C(=O)O
inactive: outcome [1] | Potency [2] | outcome [3] | outcome [9] | outcome [4] | Potency [7] | Potency [10] | outcome [8]

NC(=O)c1ccccc1O
inactive: outcome [1] | Potency [2] | outcome [9] | outcome [4] | Potency [7] | Potency [10] | outcome [8]

O=C(O)/C=C\C(=O)O
inactive: outcome [1] | Potency [2] | outcome [3] | outcome [9] | outcome [4] | Potency [7] | Potency [10] | outcome [8]

O=C1NC(=O)c2ccccc21
inactive: outcome [1] | Potency [2] | outcome [9] | outcome [4] | Potency [7] | Potency [10] | outcome [8]

COc1ccc2[nH]cc(CCNC(C)=O)c2c1
inactive: outcome [1] | Potency [2] | outcome [3] | outcome [4] | Potency [5] | activity change, positive = activation ([6]; at 42.5 µM (top of the series)) 6.1% | activity change, positive = activation ([6]; at 92.4 µM (top of the series)) 9.68% and -2.51% | Potency [7] | outcome [8]
